From ChEMBL document CHEMBL3433997, “St. Jude Leishmania screening dataset” (2016) come the findings set out here.

In general, inhibition refers to the change of the read-out against control, counted positive when it falls.

Solute carrier family 2, facilitated glucose transporter member 1 (Homo sapiens), sequence (P11166 whole entry): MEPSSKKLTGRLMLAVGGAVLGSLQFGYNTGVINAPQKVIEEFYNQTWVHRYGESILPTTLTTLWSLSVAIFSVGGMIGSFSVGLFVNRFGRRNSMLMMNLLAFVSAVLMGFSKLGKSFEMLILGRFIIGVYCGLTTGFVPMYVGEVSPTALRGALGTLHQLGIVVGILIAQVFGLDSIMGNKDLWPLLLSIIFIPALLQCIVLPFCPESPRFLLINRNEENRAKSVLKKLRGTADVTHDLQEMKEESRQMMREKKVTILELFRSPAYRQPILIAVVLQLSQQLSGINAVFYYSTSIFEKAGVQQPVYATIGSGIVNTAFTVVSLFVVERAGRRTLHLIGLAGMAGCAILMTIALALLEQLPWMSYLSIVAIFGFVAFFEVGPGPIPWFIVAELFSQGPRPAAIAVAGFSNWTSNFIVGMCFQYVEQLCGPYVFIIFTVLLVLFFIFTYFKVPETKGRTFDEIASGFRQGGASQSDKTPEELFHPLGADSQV

One test has as its target Solute carrier family 2, facilitated glucose transporter member 1 (Homo sapiens) (UniProt P11166). The experiment in a line: ST_JUDE_LEISH: Cytotoxicity at 2uM final concentration against transgenic Leishmania Mexicana promastigotes LmGLUT1 that are glucose transport deficient and complemented with the human glucose transporter GLUT1. Activity is measured by DNA content using SYBR green in vitro. It is filed as functional.
As for `O=c1cc(NCCCNCc2cccc(OC(F)(F)C(F)F)c2)[nH]c2ccccc12`, the inhibition came to 6.11%.
Same read-out and setting: in the case of `Cc1ccc(CN2CCCN(Cc3cccc(NC(=O)c4cc5ccccc5s4)c3)CC2)cc1` it was -0.92%; in that of `Cc1cc(C2CCN(CCCCNC(=O)c3ccc(-c4ccc(C(F)(F)F)cc4)cc3)CC2)c(C)cc1OCC#N`, -0.43%; in that of `FC(F)(F)c1cccc(CNCCCCCNCc2ccc(Cl)cc2)c1`, 2.96%.
As for `CCCN(CCC)C(=O)c1cc(C(=O)N[C@@H](Cc2ccccc2)[C@H](O)CNC2CC2)cc(N2CCCCS2(=O)=O)c1`, the inhibition stood at 2.88%.
On the same count and under the same terms, the result for `Cc1cccc2nc(-c3cccc(-c4ccc(NC(=O)C(C)(C)c5ccccn5)cc4)c3)[nH]c12` reads 3.05%; that for `Cc1ccc2[nH]c3ccccc3c(=O)c2c1`, 0.1%.
Take `CCCNC[C@@H](O)[C@H](Cc1ccccc1)NC(=O)c1cc(NCC)cc(N2CCCCS2(=O)=O)c1`: the inhibition came to 1.97%.
For the molecule `CC(C)(CNCc1ccc(Cl)c(Cl)c1)c1nc(-c2ccc(Cl)c(O)c2)c(-c2ccncc2)[nH]1`, the inhibition was determined as 0.8%.
Still for that read-out and setting: in the case of `O=C(OCc1ccccc1)N1CCc2c([nH]c3ccccc23)C1CCC(F)(F)F` (stereo not drawn) it was 3.72%.
Take `Cc1cc(NC(=O)Nc2cccc(Cl)c2Cl)c2ccccc2n1`: the inhibition was 6.15%.
The same measure, in the same setting: the result for `COc1ccc2nccc(N3C[C@H]4C[C@@H]3CN4CCNCc3ccc4c(n3)NC(=O)CS4)c2n1` reads -0.98%; that for `COc1cc(CNc2ccc(N3CCCC3)cc2)cc(Cl)c1OC`, -2.15%.
Same read-out and setting: in the case of `Cc1ccccc1C1CCN(C2CCC(NC(=O)c3cc(-c4ccccc4)oc3C)CC2)CC1` (stereo not drawn) it was -1.06%.
On the same count and under the same terms, in the case of `COc1cccc(CN(C(=O)Nc2ccccc2F)[C@H]2C[C@H]3C(=O)Nc4cc(F)ccc4C(=O)N3C2)c1` it was 4.68%; in that of `CC(=O)c1sc2ccccc2c1O`, -1.09%; in that of `O=S1(=O)NCc2ccc(Nc3nccc(Nc4ccc5c(cnn5Cc5ccccc5)c4)n3)cc21`, -0.8%.
Regarding `OC(CNc1ccnc(Nc2cccc(OCCCN3CCOCC3)c2)n1)c1ccccc1` (stereo not drawn), the inhibition amounted to 0.76%.
On the same count and under the same terms, the result for `CCC(C)(C)c1ccc(Oc2ccc(NC(=O)Nc3ccc(Cl)c(Cl)c3)cc2)cc1` reads 1.75%; that for `CC1(C)NC(N)=NC(=N)N1OCc1ccc2ccccc2c1CON1C(=N)N=C(N)NC1(C)C`, 3.58%; that for `CN(C)CCNC(=O)c1ccc2c(c1)ncn2-c1cc(OCc2ccccc2C(F)(F)F)c(C(N)=O)s1.CN(C)CCNC(=O)c1ccc2ncn(-c3cc(OCc4ccccc4C(F)(F)F)c(C(N)=O)s3)c2c1`, 2.32%.
Regarding `COc1ccc(NC(=O)Nc2ccc(-c3ccncc3)c(C(F)(F)F)c2)cc1N1CCN(C)CC1`, the inhibition came to 13.1%.
Still for that read-out and setting: in the case of `CCn1c(SCc2ccccc2)nc2c1c(=O)[nH]c(=O)n2C` it was -0.07%; in that of `COc1ccc(Nc2nc(NCc3cccnc3)cc(-c3ccc(OC)cc3)n2)cc1`, -0.44%; in that of `Cc1cc(N[C@@H](Cc2ccccc2)C(=O)NCCOc2ccccc2)nc(NCCc2ccccn2)n1`, 6.81%.
Still for that read-out and setting: in the case of `CC(C)(C)c1cc(C(=O)N2CCN(c3ncnc4ccsc34)CC2)n(Cc2ccccc2)n1` it was 4.27%; in that of `Cc1nnsc1C(=O)Nc1ccc(-c2cccc(-c3nc4cccc(C)c4[nH]3)c2)cc1`, 3.57%; in that of `O=C1OC2(CN1CC1CCN(Cc3ccc(O)cc3Cl)C1)c1ccccc1-c1ccccc12` (stereo not drawn), 0.5%.
Still for that read-out and setting: in the case of `CCOc1ccc(C(=O)Nc2cc(Br)c3c(c2)CNCC3)cc1C#N` it was 6.36%.
Regarding `Cc1cc(CN2CCC(N3CC(c4ccccc4)(c4ccccc4)OCC3=O)C2)ccc1O` (stereo not drawn), the inhibition came out at 0.59%.
Same read-out and setting: in the case of `CCCCCc1cc(OC(C)=O)c2c(c1)OC(C)(C)C=C2C1=CCN(Cc2ccccc2)CC1` it was 1.74%; in that of `O=S(=O)(NCCN1CCCC1)c1ccc(-c2ccc(CNCc3ccsc3)cc2)s1`, 10.5%.
Same read-out and setting: in the case of `COc1ccc2c(C)cc(NCCCN(C)C)nc2c1` it was 0.02%; in that of `CO/C(=C\C=C\c1cc2cc(Cl)c(Cl)cc2[nH]1)C(=O)NCCCN1CCCC[C@H]1C`, 3.27%.
Still for that read-out and setting: the result for `Cc1cccc2nc(-c3ccc(-c4ccc(CN5CCCCC5CO)cc4)cc3)[nH]c12` (stereo not drawn) reads 27.8%.
With `N=C1NC(c2ccccc2)(c2ccccc2)C(=O)N1CC=Cc1ccccc1`, the inhibition was determined as 7.01%.
Same read-out and setting: in the case of `CC(O)C1CCCCN1C(=O)c1ccc(-c2ccc(-c3nc4ccccc4[nH]3)s2)cc1` (stereo not drawn) it was -1.19%; in that of `COc1cc2c(cc1CCNCCCCNCCc1cc3c(cc1OC)CCCC3)CCCC2`, 99.4%; in that of `COc1ccc(CNC2Cc3ccccc3C2)cc1-c1ccc(S(=O)(=O)NCCN2CCCC2)c(F)c1`, 28.3%.

For the next test, the target named is Hexose transporter 1 (Plasmodium falciparum) (UniProt O97467). Kind of test: ST_JUDE_LEISH: Cytotoxicity at 2uM final concentration against transgenic Leishmania Mexicana promastigotes LmPfHT that are glucose transport deficient and complemented with the Plasmodium falciparum hexose transporter. Activity is measured by DNA content using SYBR green in vitro. It is filed as functional.
For the molecule `O=c1cc(NCCCNCc2cccc(OC(F)(F)C(F)F)c2)[nH]c2ccccc12`, the inhibition amounted to 7.27%.
As to `Cc1ccc(CN2CCCN(Cc3cccc(NC(=O)c4cc5ccccc5s4)c3)CC2)cc1`, the inhibition was -0.94%.
Regarding `Cc1cc(C2CCN(CCCCNC(=O)c3ccc(-c4ccc(C(F)(F)F)cc4)cc3)CC2)c(C)cc1OCC#N`, the inhibition came to 1.3%.
Still for that read-out and setting: the result for `FC(F)(F)c1cccc(CNCCCCCNCc2ccc(Cl)cc2)c1` reads 1.16%.
In the case of `CCCN(CCC)C(=O)c1cc(C(=O)N[C@@H](Cc2ccccc2)[C@H](O)CNC2CC2)cc(N2CCCCS2(=O)=O)c1`, the inhibition was found to be 2.88%.
The same measure, in the same setting: in the case of `Cc1cccc2nc(-c3cccc(-c4ccc(NC(=O)C(C)(C)c5ccccn5)cc4)c3)[nH]c12` it was 1.16%; in that of `Cc1ccc2[nH]c3ccccc3c(=O)c2c1`, 1.92%; in that of `CCCNC[C@@H](O)[C@H](Cc1ccccc1)NC(=O)c1cc(NCC)cc(N2CCCCS2(=O)=O)c1`, 2.32%.
Still for that read-out and setting: the result for `CC(C)(CNCc1ccc(Cl)c(Cl)c1)c1nc(-c2ccc(Cl)c(O)c2)c(-c2ccncc2)[nH]1` reads 3.02%; that for `O=C(OCc1ccccc1)N1CCc2c([nH]c3ccccc23)C1CCC(F)(F)F` (stereo not drawn), 2.6%; that for `Cc1cc(NC(=O)Nc2cccc(Cl)c2Cl)c2ccccc2n1`, 6.44%.
Still for that read-out and setting: the result for `COc1ccc2nccc(N3C[C@H]4C[C@@H]3CN4CCNCc3ccc4c(n3)NC(=O)CS4)c2n1` reads 0.1%.
As to `COc1cc(CNc2ccc(N3CCCC3)cc2)cc(Cl)c1OC`, the inhibition is -4.72%.
Still for that read-out and setting: the result for `Cc1ccccc1C1CCN(C2CCC(NC(=O)c3cc(-c4ccccc4)oc3C)CC2)CC1` (stereo not drawn) reads 0.71%; that for `COc1cccc(CN(C(=O)Nc2ccccc2F)[C@H]2C[C@H]3C(=O)Nc4cc(F)ccc4C(=O)N3C2)c1`, 4.97%; that for `CC(=O)c1sc2ccccc2c1O`, -1%.
Still for that read-out and setting: in the case of `O=S1(=O)NCc2ccc(Nc3nccc(Nc4ccc5c(cnn5Cc5ccccc5)c4)n3)cc21` it was 6.35%; in that of `OC(CNc1ccnc(Nc2cccc(OCCCN3CCOCC3)c2)n1)c1ccccc1` (stereo not drawn), 0.43%.
Same read-out and setting: in the case of `CCC(C)(C)c1ccc(Oc2ccc(NC(=O)Nc3ccc(Cl)c(Cl)c3)cc2)cc1` it was 1.24%; in that of `CC1(C)NC(N)=NC(=N)N1OCc1ccc2ccccc2c1CON1C(=N)N=C(N)NC1(C)C`, 2.14%.
Consider `CN(C)CCNC(=O)c1ccc2c(c1)ncn2-c1cc(OCc2ccccc2C(F)(F)F)c(C(N)=O)s1.CN(C)CCNC(=O)c1ccc2ncn(-c3cc(OCc4ccccc4C(F)(F)F)c(C(N)=O)s3)c2c1`, for which the inhibition worked out at 1.7%.
The same measure, in the same setting: in the case of `COc1ccc(NC(=O)Nc2ccc(-c3ccncc3)c(C(F)(F)F)c2)cc1N1CCN(C)CC1` it was 12.6%; in that of `CCn1c(SCc2ccccc2)nc2c1c(=O)[nH]c(=O)n2C`, -0.05%.
Still for that read-out and setting: the result for `COc1ccc(Nc2nc(NCc3cccnc3)cc(-c3ccc(OC)cc3)n2)cc1` reads 0.66%; that for `Cc1cc(N[C@@H](Cc2ccccc2)C(=O)NCCOc2ccccc2)nc(NCCc2ccccn2)n1`, 6.41%; that for `CC(C)(C)c1cc(C(=O)N2CCN(c3ncnc4ccsc34)CC2)n(Cc2ccccc2)n1`, 4.01%.
Still for that read-out and setting: in the case of `Cc1nnsc1C(=O)Nc1ccc(-c2cccc(-c3nc4cccc(C)c4[nH]3)c2)cc1` it was 2.94%; in that of `O=C1OC2(CN1CC1CCN(Cc3ccc(O)cc3Cl)C1)c1ccccc1-c1ccccc12` (stereo not drawn), -2.55%; in that of `CCOc1ccc(C(=O)Nc2cc(Br)c3c(c2)CNCC3)cc1C#N`, 5.03%.
On to `Cc1cc(CN2CCC(N3CC(c4ccccc4)(c4ccccc4)OCC3=O)C2)ccc1O` (stereo not drawn), for which the inhibition was 0.87%.
On the same count and under the same terms, in the case of `CCCCCc1cc(OC(C)=O)c2c(c1)OC(C)(C)C=C2C1=CCN(Cc2ccccc2)CC1` it was 1.45%; in that of `O=S(=O)(NCCN1CCCC1)c1ccc(-c2ccc(CNCc3ccsc3)cc2)s1`, 7.66%; in that of `COc1ccc2c(C)cc(NCCCN(C)C)nc2c1`, -0.64%.
Take `CO/C(=C\C=C\c1cc2cc(Cl)c(Cl)cc2[nH]1)C(=O)NCCCN1CCCC[C@H]1C`: the inhibition worked out at 2.98%.
Regarding `Cc1cccc2nc(-c3ccc(-c4ccc(CN5CCCCC5CO)cc4)cc3)[nH]c12` (stereo not drawn), the inhibition amounted to 31.6%.
In the case of `N=C1NC(c2ccccc2)(c2ccccc2)C(=O)N1CC=Cc1ccccc1`, the inhibition is 8.66%.
On the same count and under the same terms, in the case of `CC(O)C1CCCCN1C(=O)c1ccc(-c2ccc(-c3nc4ccccc4[nH]3)s2)cc1` (stereo not drawn) it was -3.15%.
Still for that read-out and setting: the result for `COc1cc2c(cc1CCNCCCCNCCc1cc3c(cc1OC)CCCC3)CCCC2` reads 98.4%; that for `COc1ccc(CNC2Cc3ccccc3C2)cc1-c1ccc(S(=O)(=O)NCCN2CCCC2)c(F)c1`, 14%.
